Experimental data taken from PubChem BioAssay AID686952 (The Scripps Research Institute Molecular Screening Center, 2013).
The campaign covered roughly 3,200 compounds. About 2,600 (81%) were called active.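 The calls were made as follows: active = activation above the all-compound mean plus 3 SD, ignoring values outside control-based bounds (cut at about 4.8% in these data); inactive = the rest.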 The set was probably picked from earlier hits. A selection follows.

experiment: apparent activators from fluorescence artefacts, no enzyme – biochemical, fluorescence intensity, high throughput, artefact control for kallikrein-7 zymogen activator project (AID 686952); conditions: EDANS-DABCYL substrate fluorescence interference, 4 h, at 7 µM, hits give high values, solvent 0%, active enzyme control 100%;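 also: value is the 4 h activation minus the activation read at time zero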

SMILES	activation
CC(=O)NN1C(=O)c2ccccc2NC1c1ccccc1 (stereo unspecified)	35.4% (active)
CCOC(OCC)c1ccc(/C=C\c2nccc(N)n2)cc1	-13.8% (inactive)
Cc1cccc(C)c1NC(=O)C(c1ccccc1)N1CC(=O)Nc2ccccc21 (stereo unspecified)	24.8% (active)
CCCc1cc(=O)oc2c(C)c(O)c(CN3CCCCC3)cc12	68.1% (active)
CCCCc1cc(=O)oc2cc(C)cc(OCc3nn[nH]n3)c12	29.5% (active)
CN(C(=O)c1cc2c(=O)n3ccccc3nc2s1)C1CCCCC1	23% (active)
CCCCN(CCCC)CC(O)Cn1c2ccccc2c(=O)c2ccccc21 (stereo unspecified)	16.2% (active)
Cc1c(C)c2c(OCC(=O)NCCCO)cc3c(c2oc1=O)CCC(C)(C)O3	55.7% (active)
N#Cc1nc(-c2cccc3ccccc23)oc1N	76.5% (active)
CN(C(=O)c1ccccn1)c1nnc(-c2ccccn2)s1	85.1% (active)
COc1cc2c(cc1OC)C(C(C)C)=NC(C)(C)C2	72.2% (active)
Cc1coc2c1c(C)cc1oc(=O)c(CC(=O)NCC(=O)N[C@H](C(=O)O)C(C)C)c(C)c12	34.8% (active)
CN(C)CCCn1c(N)c(C#N)c2nc(C#N)c(C#N)nc21	46.2% (active)
CC(C)(C)C(=O)Nc1ccc(-c2cn3cccnc3n2)cc1	80.3% (active)
N#CC1=C(N)Oc2c(sc3ccccc23)C1c1ccco1 (stereo unspecified)	-21.2% (inactive)
CC(C)(C)Nc1c(-c2cccs2)nc2ccccn12	-64.5% (inactive)
COc1ccc2oc(=O)c(C(=O)N3CCCC3)cc2c1	23.6% (active)
Oc1ccc2ccc3cccc[n+]3c2c1	38.2% (active)
Cc1cc(C)c2nc3nc(C)cc(C)c3c(N)c2c1	70.4% (active)
Cc1cc(C)c2c(n1)nn1c(-n3ccnc3)cc(C)nc21	44.4% (active)
CN1CCCc2cc(C#N)c(=O)[nH]c21	38.1% (active)
CCOC(=O)c1[nH]c2ccc(OC)cc2c1NC(=O)CCN1CCN(Cc2ccccc2)CC1	-3.59% (inactive)
Cc1cc(N2CCOCC2)nc2ccc(NC(=S)N3CCN(Cc4ccccc4)CC3)cc12	12.7% (active)
O=c1oc2cc(O)ccc2cc1-c1ccc(F)cc1	80.8% (active)
O=C1NC(c2cccc(Cl)c2)Nc2ccccc21 (stereo unspecified)	18.9% (active)
CC(=O)Nc1nc2ncccn2c1-c1ccc(C(F)(F)F)cc1	41.3% (active)

SMILES	activation
CC1(C)CC(=O)c2cc(OCC(=O)NCC3CCCO3)ccc2O1 (stereo unspecified)	57.9% (active)
Cc1cc(S(=O)(=O)c2cc3ccc(O)c(C)c3oc2=O)ccc1F	63.2% (active)
CCS(=O)(=O)Nc1cc(C(=O)OC)ccc1C(=O)OC	8.19% (active)
CC(=O)Nc1ccc(S(=O)(=O)NCC(=O)OCc2cc(=O)oc3ccc4ccccc4c23)cc1	209% (active)
CCOC(=O)NN1C(=O)c2ccccc2NC1c1cccc(O)c1 (stereo unspecified)	20.4% (active)
CCN(CC)CCCC(C)n1c2nc(=O)[nH]c(=O)c-2nc2cc(Cl)ccc21 (stereo unspecified)	69.7% (active)
CCc1nc(Nc2ccc(NC(C)=O)cc2)c2oc3ccccc3c2n1	218% (active)
CC(=O)Nc1nc(C)c(-c2csc(Nc3ccc(S(N)(=O)=O)cc3)n2)s1	46.5% (active)
COc1ccc2c(c1)CCc1cn3ncc(C#N)c3nc1-2	-65.2% (inactive)
C/C(=C\c1ccccc1)C1NC(=O)c2c(sc3c2CCCC3)N1 (stereo unspecified)	14.5% (active)
O=C(/C=C/c1ccc2c(c1)OCCO2)c1ccc(O)cc1	3.03% (inactive)
COc1cc2c(cc1OC)CC1(CCCCC1)N=C2	44.6% (active)
Cc1nn(-c2ccccc2)c(C)c1NC(=O)COC(=O)c1cc(Cl)ccc1O	23.3% (active)
COCc1cc(=O)[nH]c2cc(NC(=O)C(F)(F)F)c(C)cc12	232% (active)
CCNC(=S)Nc1ccc2c(c1)c(=O)n(C)n2Cc1ccc(Cl)cc1	-1.33% (inactive)
CCN1CCN(C(=O)c2cc3cc4ccc(OC)cc4nc3s2)CC1	-12.4% (inactive)
COc1cc(/C=N\NC(=O)c2nonc2N)c(OC)cc1Br	74% (active)
CCN(CC(=O)Nc1c(F)cccc1F)C(=O)c1ccc(-c2ccc(C(C)=O)cc2)o1	-16.2% (inactive)
CC1CC(C)CN(S(=O)(=O)c2cccc(C(=O)N3C(=O)c4cccc(N)c4C3=O)c2)C1 (stereo unspecified)	228% (active)
Cc1cc(=O)oc2c3c(cc(OCC(=O)N[C@H](C(=O)O)c4ccccc4)c12)OC(C)(C)CC3	49.3% (active)
CNc1cncc(-c2ccc(NS(C)(=O)=O)cc2)n1	46.5% (active)
CCn1c(=N)c(C(=O)NCCCOC)cc2c(=O)n3cccc(C)c3nc21	74.4% (active)
C=CCn1c(N)c(S(=O)(=O)c2cccs2)c2nc3ccccc3nc21	-4.5% (inactive)
Cc1ccc(C2Nc3ccccc3C(=O)N2CCN2CCNC2=O)cc1 (stereo unspecified)	19.4% (active)
Cn1cccc1/C=N/NC(=O)CNc1cccc2ccccc12	1.38% (inactive)
COCC(=O)Nc1nnc(COc2ccccc2)s1	1.67% (inactive)

SMILES	activation
CCC(c1nnnn1Cc1ccco1)N(CCc1ccccc1)Cc1cc2ccc(OC)cc2[nH]c1=O (stereo unspecified)	1.63% (inactive)
O=C(O)c1cccnc1Sc1ncnc2sc3c(c12)CCC3	15.9% (active)
COC(=O)c1c(C)c(C)nc(N)c1C#N	63.7% (active)
CN(C)Cc1c(O)ccc2c(=O)c(-c3ccccc3Cl)coc12	83.7% (active)
COC(=O)c1cc(N2CCNCC2)nc2ccccc12	33.6% (active)
O=C(NCCN1CCOCC1)c1cc(-c2cccs2)nc2ccccc12	31.9% (active)
Cc1cc(C)c(C#N)c(SCC(=O)NN2CC(=O)N(c3ccccc3F)CC2=O)n1	58.1% (active)
Cc1oc2nc(SCC(=O)Nc3ccc(S(N)(=O)=O)cc3)nc(NC(=O)c3ccccc3)c2c1C	3.36% (inactive)
CCN1CCc2c(C#N)c(NCc3ccccc3)nc(NCCO)c2C1	28.7% (active)
COC(=O)C1=NN(c2ccccc2)C2C(=O)N(c3ccccc3OC)C(=O)C12 (stereo unspecified)	14.9% (active)
CC1(C)CN(c2ccc(-c3ccnc4ncnn34)cc2)C1=O	68.4% (active)
CCCCCC(=O)Nc1ccc(-c2cn3cccnc3n2)cc1	28.5% (active)
CC1(C)Oc2ccc3ccc(=O)oc3c2/C(=N/O)C1=O	84.6% (active)
CN(C)C(=O)c1coc2nc3ccccc3nc12	110% (active)
CC(=O)Oc1ccc2c(C)c(CC(C)O)c(=O)oc2c1 (stereo unspecified)	80% (active)
COc1c(N2CCN(C(=S)Nc3ccccc3F)C(C)C2)c(F)cc2c(=O)c(C(=O)O)cn(C3CC3)c12 (stereo unspecified)	-26% (inactive)
Cc1cccn2c(=O)c3cc(C#N)c(=NC(=O)c4cccnc4)n(CC4CCCO4)c3nc12 (stereo unspecified)	-72.9% (inactive)
Clc1ccc(-c2cccc3nccn23)cc1	11.3% (active)
CC(OC(=O)c1ccccc1NCCO)C(=O)Nc1ccnn1C(C)C (stereo unspecified)	29.3% (active)
O=C(Nc1nncs1)c1ccccc1NS(=O)(=O)c1cccs1	38.3% (active)
CCCn1c(=NC(C)=O)c(C(=O)OCC)cc2c(=O)n3ccccc3nc21	32.4% (active)
COc1cc(/C=C/C(=O)Nc2ccc(OC)c(S(=O)(=O)N3CCOCC3)c2)ccc1OCC#N	93.1% (active)
CC(=O)N1CCN(C(=O)c2cc(-c3ccc(C)o3)nc3ccccc23)CC1	66.4% (active)
COc1ccc(C2=CC(c3cccc(OC)c3)n3nnnc3N2)cc1 (stereo unspecified)	-27.9% (inactive)
COCCN(CCOC)c1nc(N)c2c(N)nc3c(c2c1C#N)CC(=O)N3Cc1ccc(Cl)cc1	-34.7% (inactive)
CNC(=O)COC(=O)c1cc(-c2ccc(OC)cc2)nc2ccccc12	97.4% (active)

SMILES	activation
CC1CCCN(C(=O)c2cc(-c3ccco3)nc3ccccc23)C1 (stereo unspecified)	35.5% (active)
Cc1cc2cc3n(c2nn1)N=C(Cl)CC3	37.9% (active)
CCCCN(C)CCCNC(=O)c1cc(-c2cccs2)nc2ccccc12	-40.9% (inactive)
Cc1ccc(-c2nn(-c3ccccc3)cc2/C=C/C(=O)Nc2cccc(S(N)(=O)=O)c2)cc1	251% (active)
O=C(O)c1ccc2c(c1)C(=O)N(c1ccc(/C=C/C(=O)c3ccccc3)cc1)C2=O	722% (active)
CC(=O)Nc1cc2ccc(OC(C)=O)cc2oc1=O	127% (active)
Cc1cc2c(nc1C)CCCN2C	2.55% (inactive)
CCOC(=O)C1=C(O)/C(=C/c2ccc(OCC(=O)Nc3ccc(C)cc3)cc2)N=C1C	3.03% (inactive)
Cc1nc2ccccc2cc1O	4.33% (active)
COCCCn1c(-c2cccs2)nc2nc3ccccc3nc21	24.8% (active)
O=C(O)c1ccc2c3c(cccc13)C(=O)N(OS(=O)(=O)c1ccccc1)C2=O	103% (active)
CCOc1c2ccc(C(=O)NCc3ccc4c(c3)OCO4)cc2nn1C	4.67% (active)
CC(C)=NN1C(=O)c2ccccc2NC1(C)C	24.5% (active)
COC(=O)Cc1nc2c(N)nc(N)nc2[nH]c1=O	16.8% (active)
CCCN(CC(=O)NC(=O)NC1CCCCC1)CC(=O)Nc1cc(Cl)ccc1Cl	4.93% (active)
COc1cccc2sc3cc(NCC[C@@H]4CCCN4C)ccc3c(=O)c12	38.3% (active)
NC(N)=Nc1nc(-c2ccccc2)c2cc(Cl)ccc2n1	-2.58% (inactive)
CCOc1ccccc1C1C(C(=O)OC)=CN(C)C=C1C(=O)OC	-18% (inactive)
COc1nc(N=C(N)N)nc2c(C)cccc12	20.6% (active)
COC(=O)Cc1cc(=O)oc2c(C)c(O)ccc12	76.7% (active)
CCCCCn1c(=O)c(C(=O)OCC)c(Cl)c2ccccc21	-2.49% (inactive)
CC(=O)Nc1ccc(-c2cn3cccnc3n2)cc1	73.5% (active)
COc1ccc(CCNC(=O)Nc2ccc3c(c2)c(=O)n(C)n3C)cc1OC	22.7% (active)
